The panel holds about 79,000 compounds, 15% with a hit somewhere; the sample as a whole holds those more often. Active and inactive are the calls of the source. Cut-off read from the data, not from the text of the source: active = growth inhibition above about 70%; inactive = the rest.
How the values were obtained:
[1] = NCI Yeast Anticancer Drug Screen. Data for the wt2 strain (AID 169);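 note: 0% = growth of vehicle-treated yeast cultures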; details: S. cerevisiae wt2 strain growth inhibition, hits give high values
Method in brief: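 Compound exposure of yeast; growth compared with vehicle controls; inhibition reported.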

[2] = NCI Yeast Anticancer Drug Screen. Data for the mlh1 strain (AID 171);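 note: 0% = growth of vehicle-treated control cultures of the same strain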; details: S. cerevisiae mlh1 strain growth inhibition, hits give high values
Method in brief: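 Compounds are applied to a genetically altered yeast strain, and its growth is compared with that of vehicle-treated cultures to give percent inhibition.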

[3] = NCI Yeast Anticancer Drug Screen. Data for the sgs1 strain (AID 173);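 note: 0% = growth of vehicle-only control cultures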; details: S. cerevisiae sgs1 mutant, hits give high values
Method in brief: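 Compounds applied to genetically altered yeast; growth compared with vehicle-treated cultures to give % inhibition.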

[4] = NCI Yeast Anticancer Drug Screen. Data for the mlh1 rad18 strain (AID 175); details: S. cerevisiae mlh1 rad18 strain growth inhibition, hits give high values
Method in brief: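 Cells of a genetically altered yeast strain, deficient in DNA damage repair, were treated with compound. Their growth was then compared with that of vehicle-treated cultures to give inhibition.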

[5] = NCI Yeast Anticancer Drug Screen. Data for the rad18 strain (AID 177); details: S. cerevisiae rad18 mutant growth inhibition, hits give high values
Method in brief: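 Compounds are applied to a repair-deficient yeast strain, and growth is compared with that of vehicle-treated cultures to give percent inhibition.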

[6] = NCI Yeast Anticancer Drug Screen. Data for the rad52 strain (AID 147);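 note: 0% = growth of vehicle-treated control cultures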; details: S. cerevisiae rad52 mutant growth inhibition, hits give high values
Method in brief: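 DNA repair-defective yeast; compound exposure; growth scored against vehicle controls.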

[7] = NCI Yeast Anticancer Drug Screen. Data for the wt1 strain (AID 149);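 note: 0% = growth of vehicle-treated wt1 cultures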; details: S. cerevisiae wt1 strain (SPY 50644) growth inhibition, hits give high values
Method in brief: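 wt1 yeast, compound-treated; % growth inhibition vs vehicle control.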

[8] = NCI Yeast Anticancer Drug Screen. Data for the rad50EPP+ strain (AID 151);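 note: 0% = growth of vehicle-treated control cultures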; details: S. cerevisiae rad50 mutant strain, hits give high values
Method in brief: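 rad50EPP+ yeast treated with test compounds. Readout: growth vs vehicle control.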

[9] = NCI Yeast Anticancer Drug Screen. Data for the mgt1 strain (AID 153); details: S. cerevisiae mgt1 mutant growth inhibition, hits give high values
Method in brief: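 Growth inhibition relative to vehicle controls was scored for the mgt1 yeast strain after compound exposure.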

[10] = NCI Yeast Anticancer Drug Screen. Data for the rad50 strain (AID 155);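 note: 0% = growth of vehicle-only cultures of the same strain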; details: S. cerevisiae rad50 strain growth inhibition, hits give high values
Method in brief: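 Genetically altered yeast (DNA repair pathway); compound treatment; growth inhibition vs vehicle ctrl.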

[11] = NCI Yeast Anticancer Drug Screen. Data for the mec2-1 strain (AID 157); details: S. cerevisiae mec2-1 strain, hits give high values
Method in brief: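 Growth inhibition is read against vehicle-treated controls after compound exposure of the mec2-1 yeast strain, which is defective in DNA damage repair or cell cycle control.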

[12] = NCI Yeast Anticancer Drug Screen. Data for the rad14 strain (AID 159);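 note: 0% = growth of vehicle-treated control cultures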; details: S. cerevisiae rad14 strain growth inhibition, hits give high values
Method in brief: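 Test compounds were applied to a repair-deficient yeast strain. Its growth was then compared with that of cultures given vehicle alone, and inhibition was expressed relative to those controls.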

[13] = NCI Yeast Anticancer Drug Screen. Data for the sgs1 mgt1 strain (AID 161);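 note: 0% = growth of cultures given vehicle only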; details: S. cerevisiae sgs1 mgt1 strain, hits give high values
Method in brief: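 This yeast growth screen uses a strain with defined DNA-repair lesions; compound-treated growth is compared with vehicle-treated growth.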

[14] = NCI Yeast Anticancer Drug Screen. Data for the CLN2oe strain (AID 163);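 note: 0% = growth of vehicle-only control cultures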; details: S. cerevisiae CLN2oe strain, hits give high values
Method in brief: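 Compound-treated yeast; growth vs vehicle ctrl = % inhibition. Genetically altered strain (cell-cycle control).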

[15] = NCI Yeast Anticancer Drug Screen. Data for the cln2 rad14 strain (AID 165);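 note: 0% = growth equal to vehicle treated cultures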; details: S. cerevisiae cln2 rad14 strain, hits give high values
Method in brief: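 Growth inhibition, relative to vehicle-treated controls, is the read-out. The test organism is a yeast strain with defined genetic alterations, cln2 rad14.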

[16] = NCI Yeast Anticancer Drug Screen. Data for the bub3 strain (AID 167); details: S. cerevisiae bub3 mutant strain, hits give high values
Method in brief: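 Yeast carrying a defined mutation is treated with each compound, and growth is compared with that of vehicle-exposed cells to give inhibition.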

[17] = at 5.0 µM (retest, dose inferred, filed as 0.5)
[18] = at 50.0 µM (retest, dose inferred, filed as 5.0)

Measured: growth inhibition

O=C(O)c1cc2c(cc1S(=O)(=O)O)C1C(C3C2C2(Cl)C(Cl)=C(Cl)C3(Cl)C2(Cl)Cl)C2(Cl)C(Cl)=C(Cl)C1(Cl)C2(Cl)Cl (centres undefined)
active: [1]; at 33.0 µM 90% | [1]; at 100.0 µM 96% | [2]; at 33.0 µM 95% | [2]; at 100.0 µM 97% | [3]; at 33.0 µM 92% | [3]; at 100.0 µM 96% | [4]; [18] 98% | [4]; at 50.0 µM 96.3% | [5]; at 33.0 µM 82% | [5]; at 100.0 µM 95%
inactive: [1]; at 1.2 µM 1% | [1]; at 3.7 µM 0% | [1]; at 11.0 µM 12% | [2]; at 1.2 µM -2% | [2]; at 3.7 µM -2% | [2]; at 11.0 µM 11% | [3]; at 1.2 µM -4% | [3]; at 3.7 µM -1% | [3]; at 11.0 µM 21% | [4]; [17] 67% | [5]; at 1.2 µM -1% | [5]; at 3.7 µM -1% | [5]; at 11.0 µM -8%

C=CCNC1=C2C[C@@H](C)C[C@H](OC)[C@H](O)[C@@H](C)/C=C(\C)[C@H](OC(N)=O)[C@@H](OC)/C=C\C=C(/C)C(=O)NC(=CC1=O)C2=O
inactive: [6]; at 1.2 µM -16% | [6]; at 3.7 µM -21% | [6]; at 11.0 µM 46% | [7]; at 1.2 µM -26% | [7]; at 3.7 µM -53% | [7]; at 11.0 µM 41% | [8]; at 1.2 µM -33% | [8]; at 3.7 µM -43% | [8]; at 11.0 µM -46% | [8]; at 33.0 µM -30% | [8]; at 100.0 µM -1% | [9]; at 1.2 µM -72% | [9]; at 3.7 µM -44% | [9]; at 11.0 µM 57% | [10]; at 1.2 µM -33% | [10]; at 3.7 µM -12% | [10]; [17] -32% | [10]; at 11.0 µM 64% | [11]; at 1.2 µM -73% | [11]; at 3.7 µM -59% | [11]; [17] 5% | [12]; at 1.2 µM -73% | [12]; at 3.7 µM -42% | [12]; at 11.0 µM 55% | [13]; [17] -7% | [14]; at 1.2 µM -60% | [14]; at 3.7 µM -43% | [14]; at 100.0 µM 27% | [15]; [17] -4% | [16]; at 1.2 µM -49% | [16]; at 3.7 µM -12% | [16]; [17] 35% | [1]; at 1.2 µM -51% | [1]; at 3.7 µM -65% | [1]; at 11.0 µM 33% | [2]; at 1.2 µM -36% | [2]; at 3.7 µM -56% | [2]; at 11.0 µM 50% | [3]; at 1.2 µM -34% | [3]; at 3.7 µM -10% | [3]; at 11.0 µM 56% | [4]; [17] -7% | [5]; at 1.2 µM -22% | [5]; at 3.7 µM -23% | [5]; at 11.0 µM 68%
active: [6]; at 33.0 µM 97% | [6]; at 100.0 µM 97% | [7]; at 33.0 µM 95% | [7]; at 100.0 µM 96% | [9]; at 33.0 µM 95% | [9]; at 100.0 µM 95% | [10]; at 33.0 µM 95% | [10]; [18] 96% | [10]; at 50.0 µM 90.8% | [10]; at 100.0 µM 95% | [11]; at 11.0 µM 77% | [11]; at 33.0 µM 96% | [11]; [18] 98% | [11]; at 50.0 µM 92.5% | [11]; at 100.0 µM 95% | [12]; at 33.0 µM 95% | [12]; at 100.0 µM 94% | [13]; [18] 96% | [13]; at 50.0 µM 92% | [14]; at 11.0 µM 80% | [14]; at 33.0 µM 96% | [15]; [18] 97% | [15]; at 50.0 µM 90.3% | [16]; at 11.0 µM 74% | [16]; at 33.0 µM 95% | [16]; [18] 98% | [16]; at 50.0 µM 90.4% | [16]; at 100.0 µM 94% | [1]; at 33.0 µM 93% | [1]; at 100.0 µM 96% | [2]; at 33.0 µM 94% | [2]; at 100.0 µM 95% | [3]; at 33.0 µM 94% | [3]; at 100.0 µM 96% | [4]; [18] 97% | [4]; at 50.0 µM 89.1% | [5]; at 33.0 µM 95% | [5]; at 100.0 µM 95%

COc1ccc(C(OCC2OC(n3cnc4c(=O)n(Cc5ccccc5[N+](=O)[O-])nnc43)C(O)C2O)(c2ccccc2)c2ccc(OC)cc2)cc1 (centres undefined)
inactive: [6]; at 1.2 µM 12% | [6]; at 3.7 µM 16% | [6]; at 11.0 µM 18% | [6]; at 33.0 µM 19% | [6]; at 100.0 µM 15% | [7]; at 1.2 µM -18% | [7]; at 3.7 µM -11% | [7]; at 11.0 µM -2% | [7]; at 33.0 µM -4% | [7]; at 100.0 µM -2% | [8]; at 1.2 µM 8% | [8]; at 3.7 µM 8% | [8]; at 11.0 µM -5% | [8]; at 33.0 µM -7% | [8]; at 100.0 µM -15% | [9]; at 1.2 µM 9% | [9]; at 3.7 µM 5% | [9]; at 11.0 µM 20% | [9]; at 33.0 µM 25% | [9]; at 100.0 µM 20% | [10]; at 1.2 µM 22% | [10]; at 3.7 µM 24% | [10]; [17] 17% | [10]; at 11.0 µM 26% | [10]; at 33.0 µM 18% | [10]; [18] 35% | [10]; at 100.0 µM 17% | [11]; at 1.2 µM 14% | [11]; at 3.7 µM 13% | [11]; [17] 14% | [11]; at 11.0 µM 15% | [11]; at 33.0 µM 22% | [11]; [18] 33% | [11]; at 100.0 µM 9% | [12]; at 1.2 µM -23% | [12]; at 3.7 µM -22% | [12]; at 11.0 µM -25% | [12]; at 33.0 µM -28% | [12]; at 100.0 µM -31% | [13]; [17] 0% | [14]; at 1.2 µM 9% | [14]; at 3.7 µM -4% | [14]; at 11.0 µM -7% | [14]; at 33.0 µM 11% | [14]; at 100.0 µM -3% | [15]; [17] 2% | [16]; at 1.2 µM 32% | [16]; at 3.7 µM 26% | [16]; [17] 7% | [16]; at 11.0 µM 23% | [16]; at 33.0 µM 26% | [16]; at 100.0 µM 14% | [1]; at 1.2 µM 1% | [1]; at 3.7 µM -4% | [1]; at 11.0 µM 6% | [1]; at 33.0 µM 13% | [1]; at 100.0 µM 6% | [2]; at 1.2 µM -8% | [2]; at 3.7 µM -2% | [2]; at 11.0 µM -2% | [2]; at 33.0 µM 3% | [2]; at 100.0 µM -4% | [3]; at 1.2 µM -10% | [3]; at 3.7 µM -20% | [3]; at 11.0 µM -10% | [3]; at 33.0 µM -5% | [3]; at 100.0 µM 8% | [4]; [17] 21% | [4]; [18] 23% | [5]; at 1.2 µM 28% | [5]; at 3.7 µM 27% | [5]; at 11.0 µM 33% | [5]; at 33.0 µM 37% | [5]; at 100.0 µM 32%
active: [10]; at 50.0 µM 89.2% | [11]; at 50.0 µM 91.4% | [13]; [18] 97% | [13]; at 50.0 µM 91.6% | [15]; [18] 88% | [15]; at 50.0 µM 88.7% | [16]; [18] 96% | [16]; at 50.0 µM 89.4% | [4]; at 50.0 µM 89.5%

Reference: PubChem BioAssay (NCI)
